Experimental data taken from PubChem BioAssay (Tox21).
Records with an inconclusive call do not appear. Values without a mark were called inactive. Calls come from the whole dose curve; as a rule, active = well fitted inhibition curve with a large enough effect in the signal ratio in the repeat runs (not every such curve was filed as active); inconclusive = weak or mixed curves, or effect the other way; inactive = flat fitted curve, though single readings scatter; the % refers to the signal ratio.

Assay: cAMP Responsive Elements (CRE) small molecule antagonists, cell-based qHTS assay (AID 1963591)
Conditions: CRE-bla HEK293T, beta-lactamase FRET ratio; series mostly up to 92.4 µM; activity change, negative = inhibition: at the top concentration
From the text: U.S. Tox21 Program National Center for Advancing Translational Sciences [NCATS] Division of Preclinical Innovation [DPI] U.S. Environmental Protection Agency [EPA] National Institutes of Environmental Health Sciences [NIEHS] National Toxicology Program [NTP] U.S. Food and Drug Administration [FDA] Tox21 Assay Overview: CREB (cyclic-AMP Responsive Element Binding Protein) is a cellular transcription factor. It binds to certain DNA sequences called cAMP Responsive Elements (CRE) and regulates the transcription of the genes. […] This cell line can be used to find agonists/antagonists of the cyclic AMP signaling pathway. The activation of the report gene under culture conditions can be detected by fluorescence intensity. This cell line has been used to screen the Tox21 10K compound library to […].
Tox21 Assay Protocol Summary: CRE-bla Hek 293T cells were suspended in assay medium (DMEM containing 10% dialyzed FBS, 0.1 mM NEAA, 1 mM sodium pyruvate and 25 mM HEPES) and dispensed at 2,000 cells/4 uL /well into 1536-well black wall/clear bottom plates using a Multidrop Combi (ThermoFisher Scientific, Waltham, MA) dispenser. After the assay plates were incubated at 37 C/5% CO2 for 18 hrs, 23 nL of compounds dissolved in DMSO, positive controls or DMSO only was transferred to the assay plate by a pintool workstation (Kalypsys, San Diego, CA), followed by addition of 1 […] uL of 1.25uM NKH477 (0.25 uM as final concentration) in assay medium using a Flying Reagent Dispenser (Aurora Discovery, San Diego, CA). The plates were incubated at 37 C and 5% CO2 for 3 hrs. Then 1 uL of LiveBLAzer B/G FRET substrate (Invitrogen, Carlsbad, CA) was added to each well using Bioraptr Flying Reagent Dispenser (FRD, Aurora Discovery, San Diego, CA). The plates were incubated at room temperature for 2 h.
% is set by controls: 0 for no effect and ±100 for the full control effect.

| SMILES | activity change, negative = inhibition |
| --- | --- |
| c1ccc(CCNc2nc(-c3ccccc3)cs2)cc1 | -5.81% [at 42.4 µM] |
| CCC(C)c1nccnc1OC (stereo not given) | -2.23% |
| CCCCCCCCCCCc1ccccc1 | -4.27% |
| O=C(O)CCCc1ccccc1 | 3% [at 42.4 µM] |
| CN1CCOC(c2ccccc2)c2ccccc2C1 (stereo not given) | -3.32% [at 42.4 µM] |
| CC(C)OC(=O)c1cc2c(OCC(O)CNC(C)(C)C)cccc2[nH]1 (stereo not given) | 14.7% [at 42.4 µM] |
| CC(C)COC(=O)COc1cc(Cl)c(Cl)cc1Cl | -1.11% |
| CC1(C)C(=O)N(CO)C(=O)N1CO | -7.19% |
| CO[Si](CCC1CCC2OC2C1)(OC)OC (stereo not given) | 1.95% |
| CCOC(=O)[C@H](CCc1ccccc1)N[C@@H](C)C(=O)N1CCC[C@H]1C(=O)O | 2.27% [at 42.4 µM] |
| NS(=O)(=O)c1cc2c(cc1C(F)(F)F)NCNS2(=O)=O | -0.67% [at 42.4 µM] |
| CCCCCCCCCC#N | -5.63% |
| C1=CCCC1 | 0.742% |
| CCCN(CCC)CCc1cccc2c1CC(=O)N2 | 1.94% [at 42.4 µM] |
| C[C@H]1C[C@H]2[C@@H]3CCC4=CC(=O)C=C[C@]4(C)[C@@]3(F)[C@@H](O)C[C@]2(C)[C@@]1(O)C(=O)COP(=O)(O)O | -0.814% |
| NCCCCCC(=O)O | -11% [at 42.4 µM] |
| Cc1ccco1 | -4.94% |
| CCC1(C)C(=O)N(Cl)C(=O)N1Cl (stereo not given) | -4.15% |
| O=C1c2ccccc2C(=O)C1c1ccc2ccccc2n1 | -1.06% [at 42.4 µM] |
| Cn1c(=O)c2c(ncn2CC(O)CO)n(C)c1=O (stereo not given) | 4.97% [at 42.4 µM] |

| SMILES | activity change, negative = inhibition |
| --- | --- |
| C[C@@H]1CN(c2c(F)c(N)c3c(=O)c(C(=O)O)cn(C4CC4)c3c2F)C[C@H](C)N1 | -4.06% [at 18.9 µM] |
| CCCCCCCCOC(C)=O | -8.84% |
| Cc1cccc(C)c1C | -5.8% |
| CC1(C)CC(N)CC(C)(C)N1 | 12% |
| CCCCOC(=O)C(C)Oc1ccc(Oc2ccc(C(F)(F)F)cn2)cc1 (stereo not given) | 8.03% |
| CCc1ccc(CC)cc1 | 0.172% |
| C=C[Si](C)(C)O[Si](C)(C)C=C | -8.02% |
| Cc1cc2c(OCC(CNC(C)(C)C)OC(=O)c3ccccc3)cccc2[nH]1 (stereo not given) | -9.03% [at 42.4 µM] |
| CCC1CO1 (stereo not given) | -1.84% |
| NC(=O)C1(N2CCCCC2)CCN(CCCC(=O)c2ccc(F)cc2)CC1 | -2.18% [at 42.4 µM] |
| O=[N+]([O-])c1ccc2[nH]ncc2c1 | 4.96% |
| Nc1[nH]c(=O)ncc1F | -1.6% [at 42.4 µM] |
| CCCCC(CC)COC(=O)c1ccccc1O (stereo not given) | -8.69% [at 42.4 µM] |
| N#C/C(=C1\SCC(c2ccccc2Cl)S1)n1ccnc1 (stereo not given) | -2.1% [at 42.4 µM] |
| COc1cc(CNC(=O)CCCC/C=C/C(C)C)ccc1O | -0.569% |
| Cc1cc(C(C)(C)C)c(O)c(C)c1CC1=NCCN1 | -1.15% [at 42.4 µM] |
| CCn1cc(C(=O)O)c(=O)c2cc(F)c(N3CCNCC3)nc21 | -8.25% [at 42.4 µM] |
| CC(C)C[P+](C)(CC(C)C)CC(C)C | 3% |
| CCOC(=O)C1=NN(c2ccc(Cl)cc2Cl)C(C)(C(=O)OCC)C1 (stereo not given) | 4.39% |
| O=P(O)(O)OCC(O)CO (stereo not given) | -3.58% [at 42.4 µM] |
